Among the data in PubChem BioAssay (NCATS) are Potency values, retold here.

Inconclusive results are not listed. Where a call stands in place of a potency, no number is given. Calls of active or inactive are those of the source. Calls come from the whole dose curve; as a rule, active = well fitted inhibition curve with a large enough effect; inconclusive = small, poorly fitted or top-dose-only effect; inactive = flat fitted curve, though single readings scatter.
Potency is the fitted concentration of half-maximal effect.

The target of this assay is Aldehyde dehydrogenase, mitochondrial (Homo sapiens) (UniProt P05091). The experiment in a line: qHTS for Inhibitors of the Aldehyde Dehydrogenase Family (ALDH2) Primary screen (AID 2061308). Note: nearly all actives have a fitted effect of over 55% in size. To be noted: ALDH2 enzyme inhibition qHTS, 1536-well; series mostly up to 56 µM. Background: Quantitative high-throughput screening tests each substance at several concentrations.
On to `Oc1ccc(CNc2ccccc2C(F)(F)F)c2cccnc12`, for which the Potency result was “inactive”.

On to `FC(F)(F)c1cc(-c2ccc(CNc3nc(-c4ccccc4C(F)(F)F)nc4ccsc34)cc2)ccn1`, for which the Potency result was “inactive”.

As to `O=C(O)c1cccc(-c2noc(-c3ccccc3C(F)(F)F)n2)c1`, the Potency result is “inactive”.

With `COc1ccc(/C=C(\C)C2Nc3cccc4cccc(c34)N2)cc1`, the Potency entry is “inactive”.

As for `O=C(NO)c1cnc(N2CCN(S(=O)(=O)c3ccc4ccccc4c3)CC2)nc1`, the Potency entry is “inactive”.

Turning to `CC(C)(C)OC(=O)N1CCN(c2ccc(NCc3ccoc3-c3ccc(C#N)cc3)cc2)CC1`, the Potency result was “inactive”.

Turning to `CN1CCc2ccc3c4c2[C@]1(C)Cc1cccc(c1-4)OCO3`, the Potency entry is “inactive”.

For the compound `C/C(=C\c1ccccc1)C1Nc2cccc3cccc(c23)N1`, the Potency result is “inactive”.

As to `N#Cc1nc(NCC(F)F)c2ncn(-c3cccc(Cl)c3)c2n1`, the Potency result was “inactive”.

With `Cc1ccnc(NC(=S)N2CCCC(Nc3cccc(C(F)(F)F)c3)C2)c1` (stereo not given), the Potency result was “inactive”.

Take `c1cc2c3c(cccc3c1)NC(c1ccc3c(c1)OCO3)N2`: the Potency entry is “inactive”.

For the compound `COc1ccc(O)c(-c2nc3ccccc3c(=O)n2Cc2ccccc2)c1`, the Potency result was “inactive”.

Take `CC(C)c1ccccc1-c1nccc(NCc2ccc(-c3cccnc3)cc2)n1`: the Potency entry is “inactive”.

As for `N#Cc1cccc(CSc2nc3ncc(Br)cc3[nH]2)c1`, the Potency result is “inactive”.

As to `COc1ccc(OC)c(NC(=O)c2ccccc2OC(C)=O)c1`, the Potency result was “inactive”.

Turning to `CCc1ccc(NC(=O)C(=O)NNC(=O)c2cccs2)cc1`, the Potency result was “inactive”.

As for `CC1=CC2=C(C)C(=O)[C@](C)(O)[C@H](O)C2=CO1`, the Potency entry was “inactive”.

Regarding `Cc1nnc(-c2cnn(C)c2N)n1CCCc1ccncc1`, the Potency entry was “inactive”.

For `O=C(O)c1ccc(-c2noc(-c3ccc(F)cc3)n2)cc1`, the Potency result was “inactive”.

Consider `COc1cccc(CNc2ccc(S(=O)(=O)Nc3ccccn3)cc2)c1O`, for which the Potency entry is “inactive”.

With `Fc1ccccc1-c1nc(-c2ccccc2)no1`, the Potency result was “inactive”.

On to `CNc1nc(Nc2ccc(C(=O)N3CCOCC3)cc2OC)nc2[nH]cc(Cl)c12`, for which the Potency entry was “inactive”.

Regarding `Cc1cnc(-c2ccccc2C(F)(F)F)nc1NCc1ccc(-c2cccnc2)cc1`, the Potency result was “inactive”.

With `CC(C)(C)OC(=O)N1CCN(c2ccc(NCc3ncc(-c4ccc(C#N)cc4)o3)cc2)CC1`, the Potency is 1.12 µM (active).

Take `Cc1ccc(C)c(SC2=NS(=O)(=O)c3cc(C(=O)NCc4ccccc4)ccc32)c1`: the Potency result was “inactive”.

Take `FC(F)(F)c1cc(Cl)cc(-c2ccc(CNc3nc(-c4ccccc4C(F)(F)F)nc4ccccc34)cc2)c1`: the Potency entry was “inactive”.

In the case of `COc1ccc2nc(-c3cccc(C)c3)sc2c1`, the Potency result is “inactive”.

In the case of `COc1ccc(C(O[C@@H]2O[C@H](CO)[C@@H](O)[C@H](O)[C@H]2O)C(CO)Oc2ccc(/C=C/CO)cc2OC)cc1O` (stereo not given in full), the Potency result is “inactive”.

Turning to `C=C1/C(=C/C=C2\CCC[C@]3(C)[C@@H]([C@H](C)/C=C/[C@H](O)C4CC4)CC[C@@H]23)C[C@@H](O)C[C@@H]1O`, the Potency entry was “inactive”.

On to `Cc1ccsc1CN(C)c1ncnc2ccc(-c3ccc(C(=O)N(C)C)o3)cc12`, for which the Potency entry is “inactive”.

Take `COc1cc(OC)c(C(CC(=O)N2CC(C)CC(C)C2)c2ccc3c(c2)OCO3)c(OC)c1` (stereo not given): the Potency entry was “inactive”.

With `O=C(O)c1ccc(Cc2c(-c3cccc(-c4ccccc4)c3)[nH]n(-c3nc(C(=O)O)cs3)c2=O)cc1`, the Potency entry is “inactive”.

For the compound `O=C(O)c1cccc(-c2noc(-c3ccc(F)cc3)n2)c1`, the Potency result was “inactive”.

Turning to `Cc1ccc(C2Nc3cccc4cccc(c34)N2)s1`, the Potency entry is “inactive”.

`O=C(O)c1cccc(-c2noc(-c3ccccc3Cl)n2)c1`: the Potency entry was “inactive”.

Regarding `C=C1CC[C@@H](O)[C@]2(C)CC[C@H]3C(=C)C(=O)O[C@@H]3[C@@H]12`, the Potency entry was “inactive”.

With `COc1cccc(-c2nc(-c3cccc(C(=O)O)c3)no2)c1`, the Potency result is “inactive”.

In the case of `Cc1ccc(-c2ccc(=O)n(CC(=O)NCCc3ccccc3)c2)cc1`, the Potency entry is “inactive”.

For `CCOc1ccc(CCNC(=O)c2ccccn2)cc1OCC`, the Potency result is “inactive”.

Turning to `FC(F)(F)c1ccccc1-c1nc(NCc2ccc(-c3cccnc3)cc2)c2sccc2n1`, the Potency result was “inactive”.
